# Bioassay records as filed in PubChem BioAssay.
# Shiga toxin inh: blocks Shiga toxin action in Vero cells; inhibition, % at 38.7 µM; Vero cells, Shiga toxin protein synthesis inhibition reporter; actives 9.2% (n = 290,000); AID 2315; in the data active = inhibition mostly above about 28%, no sharp cut-off; inactive = mostly below about 43%
# Pf growth 96h: inhibits malaria parasite growth, 96 h; P. falciparum luciferase reporter growth, 96 h; actives 6.9% (n = 320,000); Potency, µM (titrated, usually from 28.7 µM), usual class: inhibitors
#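 Cell-based qHTS: luciferase-tagged P. falciparum in erythrocytes (2% hematocrit, 0.05% parasitemia final) incubated with compounds for 96 hours, 37 C, 5% CO2; luciferase detection reagent then added and luminescence measured.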
# Pf growth 48h: P. falciparum growth inhibition at 48 hours (one generation); P. falciparum luciferase growth in erythrocytes, 48 h; Potency, µM (highest dose often 28.7 µM), hits mostly inhibitors; actives 5.9% (n = 310,000); AID 504832
#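 Growth was read as firefly luciferase luminescence after a 48 h, 37 C, 5% CO2 exposure of compounds to reporter-bearing P. falciparum cultures (0.1% parasitemia, 2% hematocrit final) in Albumax-supplemented RPMI 1640.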
# CHX counter: counter-screen for Shiga toxin inhibitors: cycloheximide protein synthesis inhibition; cell reporter, cycloheximide protein synthesis inhibition counterscreen; max response, %; actives 12% (n = 300,000); in the data active = max response mostly above about 13%, no sharp cut-off; inactive = mostly below about 14%; note: read at 38.3 µM for the half of the compounds with a filed dose
# NS1 function inh: inhibitors of influenza NS1 protein function; Potency, µM (highest dose often 46.1 µM); actives 0.4% (n = 270,000); AID 2326; calls by dose curve; note: actives are rising curves; nearly all actives have a fitted effect of over 50% in size
#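 Compounds were scored for reversing the slow growth caused by influenza A NS1 in S. cerevisiae, measured by optical density at 600 nm. Assay medium contained 2% galactose at pH 6.0; NS1-free yeast of the same strain were the positive control.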
# Numbers stand for hits; – = inactive; ? = inconclusive; · = no result given; + = active, no number; [ ] = another dose, or the depositor's remark. This is a sample that favours compounds with a hit; in the whole collection about 21% have one here. Unless noted, calls come from the whole dose curve; as a rule, active = well fitted inhibition curve with a large enough effect; inconclusive = small, poorly fitted or top-dose-only effect, or another doubt; inactive = no such curve, though single readings can be large or run the other way.
SMILES,Shiga toxin inh,Pf growth 96h,Pf growth 48h,CHX counter,NS1 function inh
CCCCC(CC)COC(=O)CC(C(=O)OCC(CC)CCCC)S(=O)(=O)O (stereo unspecified),–,–,–,–,·
COc1cccc(N2CC(O)Cn3c2nc2c3c(=O)[nH]c(=O)n2C)c1 (stereo unspecified),–,–,–,–,–
COc1ccc(-n2nc(C)cc2N)cc1,–,–,–,–,–
COc1cccc(OC)c1C(=O)NNC(=O)c1cccnc1,–,–,–,18.2,–
Cc1sc2ncnc(N3CCC(C(=O)Nc4ccc(Cl)c(Cl)c4)CC3)c2c1C,·,?,13µM,·,·
O=C(O)CSc1nnc(-c2ccc(Cl)cc2Cl)n1-c1ccc(Br)cc1,–,?,–,–,?
CNC(=S)Nc1ccc(Nc2ccccc2)cc1,–,–,–,20,–
c1cncc(-c2nc3c(ccc4ccccc43)[nH]2)c1,77,?,?,12,–
c1ccc(Oc2nc(NCc3ccco3)nc(NCc3ccco3)n2)cc1,–,?,?,–,–
Cc1nn2c(NCCCN(C)C)c3c(nc2c1-c1ccccc1)CCC3,–,10.4µM,·,–,–
CC(=O)c1sc(NC(=O)c2ccc(C)c(C)c2)nc1C,47,–,–,47,·
COc1cccc(NC(=O)c2cc3ccccc3cc2OC)c1,107.8,?,–,54.6,–
O=C(/C=C\Nc1ccc(S(=O)(=O)Nc2ncccn2)cc1)c1ccccc1,142.3,–,–,50.6,–
COc1ccc(OC)c(Nc2nc(N(C)c3ccccc3)nc(N)c2[N+](=O)[O-])c1,–,?,?,–,–
Cn1c2c(c(=O)n(C)c1=O)[C@@]1(C(=O)Nc3ccccc31)C(C#N)=C(N)O2,–,13µM,?,–,–
CCc1ccc(CCC(=O)Nc2nnc(CC)s2)o1,–,–,–,–,–
CC(=O)c1sc(Nc2nc(C)cc(C)n2)nc1C,–,–,·,–,–
O=C(Cc1ccc(Cl)cc1)Nc1ccccc1N1CCN(C(=O)c2ccccc2)CC1,–,?,?,–,–
Cc1c(NC(=O)COC(=O)c2cc(-c3ccc(-c4ccccc4)cc3)nc3ccccc23)c(=O)n(-c2ccccc2)n1C,84,–,–,57,–
CN1C(=O)CS/C1=N\NC(=O)COc1cccc2cccnc12,–,–,–,–,–
COc1ccc(-c2c[n+]3c(n2-c2ccccc2)CCCCC3)cc1,–,?,1µM,–,–
CCn1c(SCC(=O)c2ccccc2)nc2ccccc2c1=O,–,–,–,–,–
CC(c1nnnn1C(C)(C)C)N(Cc1cccnc1)Cc1ccccc1Cl (stereo unspecified),–,·,13µM,–,–
Cc1onc(-c2ccccc2)c1C(=O)N1CCN(S(=O)(=O)c2ccc(OC(F)(F)F)cc2)CC1,–,?,–,–,–
Cc1cc(NC(=O)CSc2nnc3ccccn23)no1,–,?,–,–,–
SMILES,Shiga toxin inh,Pf growth 96h,Pf growth 48h,CHX counter,NS1 function inh
Cc1cc(C)c(C(=O)O)c(CC(C)(C)C(=O)O)c1,–,?,–,–,–
CCSc1nnc(NC(=O)Nc2cccc(C)c2)s1,100.5,–,–,38.1,–
COc1ccc(NC(=O)[C@H](C)NC(=O)[C@@H]2Cc3ccccc3CN2C(=O)OC(C)(C)C)cc1,–,?,?,–,–
COc1ccc(NC(=O)C2CCN(S(=O)(=O)c3c(C)nn(C)c3C)CC2)cc1,–,?,–,–,–
COc1ccc2c(c1OC)C(=O)OC2Nc1nc(-c2cc3cc(Br)ccc3oc2=O)cs1 (stereo unspecified),79.9,–,–,36.7,–
Cc1ccc2c(C)c(C(=O)N(Cc3ccc(N(C)C)cc3)C3CCS(=O)(=O)C3)oc2c1 (stereo unspecified),–,?,?,–,–
COCCn1c(C)cc(C(=O)COC(=O)c2cc3c(s2)CCC3)c1C,95,–[5.75 µM],–,30,–
N#CC1(c2ccc(NC(=O)c3ccccc3F)cc2)CCCC1,62,?,–,45,–
c1ccc2c(-c3nc(-c4ccncc4)no3)cccc2c1,63,–,?,21,–
COc1ccc(C(=O)Nc2cccc(-c3cnc4ccccc4n3)c2)cc1,–,?,?,–,–
COc1ccccc1NS(=O)(=O)c1cccc(C(=O)NCC(c2ccco2)N2CCCC2)c1 (stereo unspecified),·,15µM,12µM,·,·
CN(C)/C=C/C(=O)c1ccc(Br)s1,54,–,–,21,–
CC1C(=O)C(C)C(c2ccc(Br)cc2)NC1c1ccc(Br)cc1 (stereo unspecified),–,3.7µM,?,–,–
CN(C)CCNC(=S)Nc1ccc(Br)cc1,–,–,–,–,–
CC(=O)Nc1ccc(NC(=O)C(C)Sc2n[nH]c(-c3cccs3)n2)cc1 (stereo unspecified),·,–,?,·,·
Cc1ccc(/C=N/n2c(C3CCCCC3)n[nH]c2=S)o1,–,–,–,–,–
Cc1ccc(NC(=O)CSC(N)=O)cc1Cl,–,?,–,–,–
Cc1cccc(N(C(=O)c2csnn2)C(C(=O)NC2CCCCC2)c2ccccn2)c1C (stereo unspecified),–,–,–,–,–
CCCS(=O)(=O)c1ccc(COC(=O)Cc2ccc([N+](=O)[O-])cc2)cc1,·,2.9µM,–,–,–
COc1cccc(CN2CCN(S(=O)(=O)c3ccc(Cl)s3)CC2)c1,–,–,–,12.6,–
COc1ccc(C(=O)n2c(N)nc3ccccc32)cc1OC,·,–,–,25,–
CCn1c(CNC(=O)c2ccco2)nnc1SCC(=O)Nc1ccccc1Cl,–,–,–,–,–
CCSc1nnc(NC(=O)[C@@H](NC(=O)c2cccc(C)c2)C(C)C)s1,–,–,–,–,–
COc1ccc(C(=O)Nc2ccc3c(c2)nc(CCNC(=O)c2ccco2)n3C)cc1,–,–,–,–,–
CCOc1ccccc1NC(=O)[C@@H](NC(=O)c1cccc(S(=O)(=O)N2CCOCC2)c1)C(C)C,–,?,13µM,–,–
SMILES,Shiga toxin inh,Pf growth 96h,Pf growth 48h,CHX counter,NS1 function inh
CCC1=Nc2cc(C(=O)NCC3CCCO3)ccc2Sc2ccc(Br)cc21 (stereo unspecified),–,?,2.94µM,–,·
COCCc1nc2ccc(C(=O)N(C)Cc3cccc(-n4cccn4)c3)cc2o1,82,?,–,62,–
COc1cccc(/C=N/n2c(N)nc3ccccc32)c1OC,–,·,?,25,–
O=C(OCc1nnc(-c2ccc(Cl)cc2)o1)c1ccncc1,–,–,–,–,–
OCCNc1nc(Nc2ccccc2)nc2ccccc12,–,–,?,–,–
CCc1nn(C(C)C(=O)Nc2cccc(C)c2C)c(=O)c2cc3occc3n12 (stereo unspecified),–,–,9.28µM,–,–
Cn1c(C(=O)NCCCN2CCCCCC2)cc2c(=O)n(C)c3ccccc3c21,–,?,3.29µM,–,–
O=C(Nc1ccc(Nc2ccccc2)cc1)c1ccccc1F,74,–,–,33,–
COC(c1ccccc1)c1nnc(CCC(=O)N2CCCCCCC2)o1 (stereo unspecified),–,?,–,10.5,–
C#CCOCCOCCOCCNc1nc(N2CCOCC2)nc(N2CCN(C(=O)CCCCCCCCCCNC(=O)[C@H]([C@@H](C)CC)n3cc(CCCCN=C(N)N)nn3)CC2)n1,·,0.522µM,0.37µM,·,·
Cc1c(-c2nc(-c3ccncc3)no2)cccc1[N+](=O)[O-],–,–,–,–,–
O=C(c1ccco1)N1CCN(S(=O)(=O)c2ccc(F)cc2)CC1,–,·,–,–,–
COc1ccc(NC(=O)c2cc(S(=O)(=O)N3CCOCC3)cn2C)cc1Cl,–,–,–,–,–
